In PubChem BioAssay (NCATS):
Where “and” joins values, the source holds several entries; their conditions need not be identical. Equal values may be shown once. Inconclusive results are not listed. Calls of active or inactive are those of the source. Unless noted, calls come from the whole dose curve; as a rule, active = well fitted curve in the direction sought with a large enough effect; inconclusive = small, poorly fitted or top-dose-only effect, or another doubt; inactive = no such curve, though single readings can be large; an effect the other way counts as inactive or inconclusive.

How the values were obtained:
[1] = molecular target: Mitogen-activated protein kinase 10 (Mus musculus) (UniProt Q61831); test: JNK3 AlphaScreen Assay (AID 530; active = well fitted curve in either direction with a large enough effect, not every such curve was filed as active;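 note: kinase came from lysate of stimulated human HepG2 cells; signal reports phosphorylation of biotinylated GST-cJun 1-79 at Ser73 with 10 µM ATP; % is set by controls: 0 for no effect and ±100 for the full control effect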)
In short: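 Phosphorylation of biotinylated GST-cJun(1-79) at Ser73 is measured by AlphaScreen proximity luminescence. Enzyme is JNK3 in HepG2 lysates activated with interleukin-1beta and tumor necrosis factor alpha; ATP is 10 uM final.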

[2] = Cell Viability - HUV-EC-C (AID 542);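 note: cells exposed to compound for 40 hours; % is set by controls: 0 for no effect and ±100 for the full control effect; nearly all actives have a fitted effect of over 35% in size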
In short: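 CellTiter-Glo luminescence measured ATP loss in HUV-EC-C cells (1000/well) after 40 hr compound exposure at 37 °C, in complete culture medium. Concentration-response data were Hill-fitted to give AC50.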

[3] = Cell Viability - H-4-II-E (AID 543);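 note: cells exposed to compound for 40 hours; % is set by controls: 0 for no effect and ±100 for the full control effect; nearly all actives have a fitted effect of over 35% in size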
In short: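 CellTiter-Glo luminescence (intracellular ATP) measured after 40 h compound exposure at 37 °C in H-4-II-E rat hepatoma cells seeded at 1500/well. Values are AC50s fitted with the standard Hill equation.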

[4] = Cell Viability - SH-SY5Y (AID 544);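 note: cells exposed to compound for 40 hours; nearly all actives have a fitted effect of over 55% in size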
In short: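 Cytotoxicity measured via ATP-dependent luciferase luminescence (CellTiter-Glo) following 40 h, 37 °C exposure of 1500 SH-SY5Y cells per well. Concentration-response data were fitted with the standard Hill equation to give AC50.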

[5] = Cell Viability - Renal Proximal Tubule (AID 545); details: renal proximal tubule cells viability, primary cells of rat origin; at 91.7 µM (top of the series);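 note: cells exposed to compound for 40 hours; nearly all actives have a fitted effect of over 40% in size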
In short: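 Primary rat renal proximal tubule cells (1000/well) were treated with compounds for 40 hr at 37 °C in complete medium. Intracellular ATP was measured by CellTiter-Glo luminescence, and AC50 values came from Hill-equation fits of concentration-response data.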

[6] = Cellular Toxicity (caspase-3) HepG2 (AID 654);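 note: cells exposed to compound for 16 hours before reading; 0% = DMSO alone and 100% = caspase signal from 100 µM tamoxifen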
In short: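 Caspase 3/7 activation is measured as a luminescence increase (aminoluciferin substrate) after 16 h compound exposure of human hepatocarcinoma HepG2 cells. AC50 values are Hill fits, scaled between DMSO baseline and 100 uM tamoxifen stimulation.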

[7] = Cellular Toxicity (caspase-3) Jurkat (AID 655); details: Jurkat caspase-3 activation, luminescence, DMSO = 0%, tamoxifen = 100%; at 92.2 µM (top of the series);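 note: cells exposed to compound for 16 h at 37 °C before reading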
In short: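 Jurkat cells (5000/well) in complete medium were treated with compounds for 16 hr at 37 °C, then Caspase-Glo 3/7 luminescence was read after 20 min at room temperature. Data normalized to DMSO (basal) and 100 uM tamoxifen (100%); AC50 from Hill fit.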

[8] = Cellular Toxicity (caspase-3) HUV-EC-C (AID 656)
In short: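 HUV-EC-C endothelial cells, 1000/well, were pre-incubated 5 hr at 37°C, then exposed to compounds for 16 hr at 37°C. Caspase-Glo 3/7 luminescence was read after 20 min at room temperature. AC50 came from Hill fits, normalized to DMSO and 100 uM tamoxifen.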

[9] = Cellular Toxicity (caspase-3) SHSY5Y (AID 657)
In short: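 SH-SY5Y human neuroblastoma cells (1500/well) were treated with compounds for 16 h at 37 °C, then Caspase-Glo 3/7 luminescence was read after 1 h at room temperature. Data normalized to DMSO and 10 uM staurosporine; AC50 from Hill fits.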

[10] = Cellular Toxicity (caspase-3) BJ (AID 658);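 note: 0% = DMSO basal and 100% = 10 µM staurosporine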
In short: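 Plated BJ cells (1000/well) rested 5 hr, received compound for 16 hr at 37 °C, then Caspase-Glo 3/7 reagent for 1 hr at room temperature before luminescence reading.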

[11] = Cellular Toxicity (caspase-3) MRC-5 (AID 659);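 note: 0% = DMSO basal and 100% = 10 µM staurosporine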
In short: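 Apoptosis readout in MRC-5 cells: luciferase light generated after caspase 3/7 cleaves a peptide-aminoluciferin substrate, measured post 16 hr compound incubation at 37 °C.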

[12] = Cellular Toxicity (caspase-3) Mesangial (AID 660);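 note: combined caspase 3 and 7 activity read by Caspase-Glo luminescence; cells exposed to compound for 16 h before the caspase read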
In short: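 Caspase 3/7 activation measured by Caspase-Glo 3/7 luminescence (20 min, room temperature) following 16 h exposure of mesangial cells (1000/well); AC50 from Hill-equation fit, normalized to DMSO and 100 uM tamoxifen.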

[13] = Cellular Toxicity (caspase-3) H-4-II-E (AID 663); details: Potency: caspase-3 activation;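 note: cells exposed to compound for 16 hr before readout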
In short: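 Caspase 3/7 activation measured in H-4-II-E cells in complete culture medium after 16 hr treatment at 37 °C, using luciferase-coupled substrate readout; AC50 values come from Hill-equation fits of normalized concentration-response data.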

[14] = Cellular Toxicity (caspase-3) Hek293 (AID 664);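 note: cells exposed to compound for 16 h at 37 °C before readout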
In short: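 Concentration-response qHTS: caspase 3/7 activation measured by luminescent aminoluciferin substrate cleavage after 16 h compound exposure of Hek 293 cells. AC50 from Hill equation, with DMSO as basal and 100 uM tamoxifen as 100%.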

[15] = molecular target: Glucocorticoid receptor (Homo sapiens) (UniProt P04150); test: qHTS assay for small molecule agonists of glucocorticoid receptor signaling (AID 588532; active = well fitted curve in the direction sought with a large enough effect in the signal ratio, with a control signal flat; the % refers to the signal ratio;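 note: 100% = dexamethasone at 0.1 µM and 0% = DMSO only wells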); details: HeLa MMTV-bla, beta-lactamase ratio, agonist, 18 h; hits give high values; percent of dexamethasone control, DMSO zero
Sequence of Glucocorticoid receptor (Homo sapiens) (P04150 whole entry, looked up): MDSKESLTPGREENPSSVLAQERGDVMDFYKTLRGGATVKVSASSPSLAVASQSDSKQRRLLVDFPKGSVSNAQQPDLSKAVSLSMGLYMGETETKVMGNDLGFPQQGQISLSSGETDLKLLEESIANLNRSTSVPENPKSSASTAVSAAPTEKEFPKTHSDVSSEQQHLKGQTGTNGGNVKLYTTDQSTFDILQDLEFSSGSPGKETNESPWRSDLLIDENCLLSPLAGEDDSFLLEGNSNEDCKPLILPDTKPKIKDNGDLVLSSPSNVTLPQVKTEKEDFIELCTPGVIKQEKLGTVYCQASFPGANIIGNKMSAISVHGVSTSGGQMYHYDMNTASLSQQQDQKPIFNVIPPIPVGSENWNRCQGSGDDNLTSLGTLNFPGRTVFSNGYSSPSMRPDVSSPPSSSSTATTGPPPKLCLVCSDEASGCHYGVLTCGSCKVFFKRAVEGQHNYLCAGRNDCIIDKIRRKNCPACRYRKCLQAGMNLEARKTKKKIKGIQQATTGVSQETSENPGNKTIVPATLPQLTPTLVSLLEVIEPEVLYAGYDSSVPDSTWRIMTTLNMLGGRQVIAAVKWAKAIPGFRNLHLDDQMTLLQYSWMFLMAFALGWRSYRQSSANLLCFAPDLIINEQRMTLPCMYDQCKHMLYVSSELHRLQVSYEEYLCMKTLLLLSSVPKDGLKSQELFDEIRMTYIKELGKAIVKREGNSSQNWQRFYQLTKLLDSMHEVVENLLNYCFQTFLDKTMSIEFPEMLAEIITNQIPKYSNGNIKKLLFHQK
In short: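 MMTV-bla HeLa, beta-lactamase reporter; medium with 1% charcoal/dextran-stripped FBS; cpds up to 92 uM, 18 h, 37 C; CCF4 readout 460/530 nm; Hill fit → EC50, efficacy vs 0.1 uM dexamethasone = 100%.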

[16] = molecular target: Vitamin D3 receptor (Homo sapiens) (UniProt P11473); test: qHTS assay for small molecule agonists of vitamin D receptor signaling (AID 588543; calls by dose curve;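 note: 0% = DMSO basal and 100% = reference agonist control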)
Sequence of Vitamin D3 receptor (Homo sapiens) (P11473 whole entry, looked up): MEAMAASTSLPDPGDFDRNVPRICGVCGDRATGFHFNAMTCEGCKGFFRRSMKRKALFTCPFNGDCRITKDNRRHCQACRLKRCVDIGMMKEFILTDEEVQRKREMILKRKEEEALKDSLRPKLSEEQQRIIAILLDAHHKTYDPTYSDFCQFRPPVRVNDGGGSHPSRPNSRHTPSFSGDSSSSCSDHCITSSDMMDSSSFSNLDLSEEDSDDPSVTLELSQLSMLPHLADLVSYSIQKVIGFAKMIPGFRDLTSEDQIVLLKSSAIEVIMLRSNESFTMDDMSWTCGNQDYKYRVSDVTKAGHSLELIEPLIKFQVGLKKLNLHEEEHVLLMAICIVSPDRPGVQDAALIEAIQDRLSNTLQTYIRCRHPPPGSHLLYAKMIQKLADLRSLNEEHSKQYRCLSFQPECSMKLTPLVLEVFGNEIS
In short: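 GeneBLAzer VDR-UAS-bla HEK293T cells in 2% charcoal-stripped FBS medium were dosed with compound titrations for 16 h at 37 °C; CCF4 β-lactamase readout (405 nm ex, 460/530 nm em). EC50 and efficacy from Hill fits, normalized to 50 nM calcitriol (100%) and DMSO (0%).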

[17] = molecular target: Thyroid hormone receptor beta (Homo sapiens) (UniProt P10828); test: qHTS assay for small molecule antagonists of thyroid hormone receptor beta signaling (AID 588547; active = well fitted inhibition curve with a large enough effect in the signal ratio, with a control signal flat, not every such curve was filed as active; the % refers to the signal ratio;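 note: cells stimulated with 0.4 nM T3 agonist during compound exposure; % is set by controls: 0 for no effect and ±100 for the full control effect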); details: TR-UAS-bla HEK293, beta-lactamase ratio, antagonist mode, 18 h
Sequence of Thyroid hormone receptor beta (Homo sapiens) (P10828 whole entry, looked up): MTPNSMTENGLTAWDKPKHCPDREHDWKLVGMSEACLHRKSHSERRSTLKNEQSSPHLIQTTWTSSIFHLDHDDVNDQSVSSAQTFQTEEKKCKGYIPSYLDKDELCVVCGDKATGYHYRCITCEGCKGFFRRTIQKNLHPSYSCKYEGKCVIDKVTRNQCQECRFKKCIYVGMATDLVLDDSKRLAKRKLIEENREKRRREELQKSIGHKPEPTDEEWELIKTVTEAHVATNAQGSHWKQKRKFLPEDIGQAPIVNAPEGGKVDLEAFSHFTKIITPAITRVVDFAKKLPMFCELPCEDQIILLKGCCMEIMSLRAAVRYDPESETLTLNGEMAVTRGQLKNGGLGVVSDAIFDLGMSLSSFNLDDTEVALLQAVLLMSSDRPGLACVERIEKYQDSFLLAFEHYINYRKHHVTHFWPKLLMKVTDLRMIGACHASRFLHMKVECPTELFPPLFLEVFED
In short: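 TR-UAS-bla GripTite HEK293 cells in 2% charcoal/dextran FBS medium were preincubated 4 h at 37 C, given compound (0.59 nM to 92 uM) plus 0.4 nM T3 (final) for 18 h, then CCF4 for 2 h at RT; Hill fit gave IC50.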

[18] = molecular target: Voltage-gated inwardly rectifying potassium channel KCNH2 (Homo sapiens) (UniProt Q12809); test: qHTS Assay for Small Molecule Inhibitors of the Human hERG Channel Activity (AID 588834);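 note: top concentration of the series differs between compounds; % is set by controls: 0 for no effect and ±100 for the full control effect; lower thallium flux fluorescence means stronger hERG block; nearly all actives have a fitted effect of over 50% in size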
Sequence of Voltage-gated inwardly rectifying potassium channel KCNH2 (Homo sapiens) (Q12809 whole entry, looked up): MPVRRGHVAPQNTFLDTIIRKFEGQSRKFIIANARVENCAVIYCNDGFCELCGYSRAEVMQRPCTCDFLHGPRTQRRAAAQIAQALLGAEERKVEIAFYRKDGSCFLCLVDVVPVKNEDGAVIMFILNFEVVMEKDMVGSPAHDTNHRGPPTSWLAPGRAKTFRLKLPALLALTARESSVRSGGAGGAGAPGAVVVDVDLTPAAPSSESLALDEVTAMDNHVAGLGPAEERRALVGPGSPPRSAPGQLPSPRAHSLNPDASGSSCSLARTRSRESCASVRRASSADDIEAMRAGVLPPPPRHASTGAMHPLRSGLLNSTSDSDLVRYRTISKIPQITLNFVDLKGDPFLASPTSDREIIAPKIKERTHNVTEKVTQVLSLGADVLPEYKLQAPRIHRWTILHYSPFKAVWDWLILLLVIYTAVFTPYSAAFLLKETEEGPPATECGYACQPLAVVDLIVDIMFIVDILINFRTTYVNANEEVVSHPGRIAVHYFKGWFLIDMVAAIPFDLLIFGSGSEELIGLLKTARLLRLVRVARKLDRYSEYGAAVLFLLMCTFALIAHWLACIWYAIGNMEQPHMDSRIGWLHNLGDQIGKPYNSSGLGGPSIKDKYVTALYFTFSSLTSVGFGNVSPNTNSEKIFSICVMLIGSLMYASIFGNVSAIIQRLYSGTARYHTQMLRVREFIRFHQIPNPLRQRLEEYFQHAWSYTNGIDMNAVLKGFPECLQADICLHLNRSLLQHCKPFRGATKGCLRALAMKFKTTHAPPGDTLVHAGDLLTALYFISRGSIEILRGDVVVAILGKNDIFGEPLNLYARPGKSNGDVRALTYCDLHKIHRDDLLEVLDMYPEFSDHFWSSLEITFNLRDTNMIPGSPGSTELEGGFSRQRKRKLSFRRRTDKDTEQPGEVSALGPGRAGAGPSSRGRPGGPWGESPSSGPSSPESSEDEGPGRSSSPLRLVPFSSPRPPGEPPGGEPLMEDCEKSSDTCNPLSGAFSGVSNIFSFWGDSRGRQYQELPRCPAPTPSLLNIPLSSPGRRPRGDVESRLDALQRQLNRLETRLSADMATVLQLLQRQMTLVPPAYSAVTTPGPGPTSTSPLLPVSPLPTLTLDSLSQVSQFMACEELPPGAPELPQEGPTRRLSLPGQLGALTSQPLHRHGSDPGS
In short: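 In hERG-transduced U2OS cells, dye-loaded for 1 hr at room temperature in dark, test compounds incubated 10 min at 37 °C before thallium stimulation. AC50 values derived by Hill modelling of concentration-response.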

[19] = qHTS assay for small molecule activators of the p53 signaling pathway (AID 651743; active = well fitted activation curve with a large enough effect in the signal ratio, not every such curve was filed as active; the % refers to the signal ratio; note: % of control where 0% means no effect); details: HCT-116 p53RE-bla, beta-lactamase FRET ratio, 16 h; activation: hits give high values
In short: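 Agonist-mode quantitative HTS in HCT-116 cells carrying a p53-response-element beta-lactamase reporter; 16 h compound treatment at 37 C, then FRET substrate loading for 2 h at room temperature and fluorescence read.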

[20] = molecular target: Tumor necrosis factor (Homo sapiens) (UniProt P01375); test: qHTS assay to identify small molecules that stimulate Tumor Necrosis Factor-alpha (TNF-alpha) secretion (AID 651757; active = well fitted curve in the direction sought with a large enough effect in the signal ratio; the % refers to the signal ratio; note: 0% is about no effect)
Sequence of Tumor necrosis factor (Homo sapiens) (P01375 whole entry, looked up): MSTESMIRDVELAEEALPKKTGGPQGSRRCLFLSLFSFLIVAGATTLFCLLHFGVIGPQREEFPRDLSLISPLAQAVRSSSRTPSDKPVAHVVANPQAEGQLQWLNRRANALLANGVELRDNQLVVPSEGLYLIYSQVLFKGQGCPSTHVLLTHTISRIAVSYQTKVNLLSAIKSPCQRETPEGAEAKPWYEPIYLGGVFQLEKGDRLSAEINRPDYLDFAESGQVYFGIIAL
In short: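 Secreted TNF-alpha quantified by TR-FRET sandwich of two labeled anti-TNF-alpha antibodies, incubated 3 hr at room temperature. Preceded by 17 hr, 37 C compound treatment of THP-1 cells at 3000 cells/well.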

Cc1c(N=C=O)cccc1N=C=O
inactive: Potency [1] | outcome [2] | Potency [3] | Potency [4] | activity change, negative = cytotoxicity [5] 6.1% | outcome [6] | caspase-3 activation [7] -0.0166% | outcome [8] | outcome [9] | outcome [10] | outcome [11] | outcome [12] | Potency [13] | outcome [14] | activation [15] -8.06% and -0.129% | outcome [16] | activity change % (negative = inhibition) [17] 2.21% and -0.0232% | Potency [18] | activation [19] -0.524% and 6.01% | outcome [20]

Cc1ccccc1C
inactive: outcome [2] | Potency [3] | Potency [4] | activity change, negative = cytotoxicity [5] -2.71% and -0.376% | outcome [6] | caspase-3 activation [7] 3.87% and 7.19% | outcome [8] | outcome [9] | outcome [10] | outcome [11] | outcome [12] | Potency [13] | outcome [14] | activation [15] -7.63% and -0.245% | outcome [16] | activity change % (negative = inhibition) [17] 8.96% and 15% | Potency [18] | activation [19] -3.02% and -3.15% | outcome [20]

Nc1ccc(S(=O)(=O)O)cc1
inactive: Potency [1] | outcome [2] | Potency [3] | Potency [4] | activity change, negative = cytotoxicity [5] -9.81% | outcome [6] | caspase-3 activation [7] 0.897% | outcome [8] | outcome [9] | outcome [10] | outcome [11] | outcome [12] | Potency [13] | outcome [14] | outcome [16] | activity change % (negative = inhibition) [17] -11.7% and 17.4% | Potency [18] | activation [19] 3.7% and 3.55% | outcome [20]

COC(=O)CCCCC(=O)OC
inactive: Potency [1] | outcome [2] | Potency [3] | Potency [4] | activity change, negative = cytotoxicity [5] 5.83% | outcome [6] | caspase-3 activation [7] 2.55% | outcome [8] | outcome [9] | outcome [10] | outcome [11] | outcome [12] | Potency [13] | outcome [14] | activation [15] 7.61% and 12.5% | outcome [16] | activity change % (negative = inhibition) [17] 22.1% and -0.698% and -15.8% | Potency [18] | activation [19] -0.0209% and -1.5% | outcome [20]

O=C(O)c1ccc(O)cc1O
inactive: Potency [1] | outcome [2] | Potency [3] | Potency [4] | activity change, negative = cytotoxicity [5] -3.65% and 5.93% | outcome [6] | caspase-3 activation [7] -0.639% and 0.659% | outcome [8] | outcome [9] | outcome [10] | outcome [11] | outcome [12] | Potency [13] | outcome [14] | activation [15] 0.41% and -0.627% | outcome [16] | activity change % (negative = inhibition) [17] 0.5% and 23.9% | Potency [18] | activation [19] -0.261% and 0.22% | outcome [20]
